# Measurements taken from PubChem BioAssay AID743144 (Broad Institute, 2013).
# Results with a measured potency or affinity are listed apart. Inconclusive results are not listed. Active and inactive are the calls of the source. The rule behind the calls is not given here.
# Assay: cytotoxicity in COV362 ovarian cancer cells, dose response, cytotoxicity control for PAX8 inhibitor project, cell-based, plate reader, dry powder, SA12 (AID 743144)
# Conditions: series mostly up to 35 µM; activity change, negative = cytotoxicity: at the top concentration
row,SMILES,"activity change, negative = cytotoxicity"
1,COc1cccc(C#Cc2ccc([C@H]3[C@@H](CO)N(C(=O)c4ccccn4)[C@H]3C#N)cc2)c1,-41.4% (inactive)
2,CC(=O)N1CCOc2ccc(S(=O)(=O)N3CCN(c4cccc(C(F)(F)F)c4)CC3)cc21,-15.3% [at 50 µM] (inactive)
3,N#C[C@@H]1[C@@H](c2ccc(-c3cccc(F)c3)cc2)[C@H](CO)N1C(=O)NC1CCCC1,4.43% (inactive)
4,O=C1/C(=C/c2cccc(Br)c2)SC(=S)N1CCC(=O)N(CCO)c1ccccc1,-11.7% [at 50 µM] (inactive)
5,CCCC#Cc1ccc([C@@H]2[C@@H](C#N)N(S(=O)(=O)c3cccc(F)c3)[C@H]2CO)cc1,-1.4% (inactive)
6,C[C@H]1CN([C@@H](C)CO)C(=O)Cc2cc(NC(=O)NC3CCCCC3)ccc2O[C@@H]1CN(C)Cc1ccc(-c2ccccc2)cc1,21.3% (inactive)
7,COc1cccc(C#Cc2ccc([C@@H]3[C@@H](C#N)N(C(=O)C4CCCC4)[C@@H]3CO)cc2)c1,1.78% (inactive)
8,O=C(Nc1ccc(OCC(F)(F)C(F)F)c(C(F)(F)F)c1)c1ccccc1O,-10.1% [at 50 µM] (inactive)
9,Cc1ccc(S(=O)(=O)CC(CN2CCCCC2)N2CCCCC2)cc1 (configuration not stated),-29.5% [at 50 µM] (inactive)
10,COc1cccc(-c2ccc([C@H]3[C@@H](CO)N(C(=O)Cc4ccccc4)[C@H]3C#N)cc2)c1,-1.15% (inactive)
11,CC(C)c1cc(C(=O)OCC(=O)N2CCN(C(=O)c3ccco3)CC2)c(O)c(C(C)C)c1,0.074% [at 50 µM] (inactive)
12,C[C@@H]1CN([C@H](C)CO)C(=O)CCCn2nncc2CO[C@H]1CN(C)Cc1ccc(Oc2ccccc2)cc1,2.48% (inactive)
13,C[C@H](CO)N1C[C@H](C)[C@@H](CN(C)Cc2ccc(C(F)(F)F)cc2)OCCCC[C@H](C)Oc2ccc(NS(=O)(=O)c3ccc(F)cc3)cc2C1=O,-16.1% (inactive)
14,O=C(C[C@H]1CC[C@H]2[C@@H](COC[C@@H](O)CN2S(=O)(=O)c2cccc(Cl)c2)O1)Nc1ccc(-c2ccccc2)cc1,-17.3% (inactive)
15,COc1cccc(C#Cc2ccc([C@@H]3[C@@H](C#N)N(C(=O)C4CCCCC4)[C@@H]3CO)cc2)c1,4.28% (inactive)
16,Cc1ccc(S(=O)(=O)Nc2ccc3c(c2)C(=O)N([C@H](C)CO)C[C@@H](C)[C@H](CN(C)Cc2ccc(C(F)(F)F)cc2)OCCCC[C@H](C)O3)cc1,1.4% (inactive)
17,COc1ccc(S(=O)(=O)Nc2ccc3c(c2)CC(=O)N([C@@H](C)CO)C[C@H](C)[C@@H](CN(C)Cc2ccc(C(F)(F)F)cc2)O3)cc1,-11.9% (inactive)
18,COc1ccccc1C#Cc1ccc([C@@H]2[C@@H](C#N)N(C(=O)C3CCCCC3)[C@H]2CO)cc1,-15.9% (inactive)
19,O=C(CCS(=O)(=O)c1ccccc1)Nc1nc2ccc(F)cc2s1,-15.5% [at 50 µM] (inactive)
20,COCC(=O)N1[C@H](CO)[C@H](c2ccc(-c3cccnc3)cc2)[C@@H]1C#N,2.03% (inactive)
21,O=C(CN1C(=O)c2ccccc2S1(=O)=O)c1ccccc1Cl,6.01% [at 50 µM] (inactive)
22,C[C@H](CO)N1C[C@H](C)[C@@H](CN(C)S(=O)(=O)c2ccc(Cl)cc2)OCCCC[C@H](C)Oc2ccc(NS(=O)(=O)c3ccccc3)cc2C1=O,-35.1% (inactive)
